# Tau fluor cs – counter-screen for tau fibril formation inhibitors. 280,000 compounds, 0.93% hits. tau K18 P301L Alexa594 fluorescence, heparin fibrillization. Potency, µM (series often up to 57.7 µM), for the others: at the top dose activity change, negative = decrease; further: potency means the concentration at half of the fitted maximal effect; nearly all actives have a fitted effect of over 55% in size
#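 Human K18 P301L tau (15 uM unlabeled plus 0.24 uM Alexa 594-labeled, final) in 100 mM sodium acetate pH 7 was mixed with compound and 20 uM heparin and incubated 6 hr at 37 C.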
# Coupling enz – counter-screen for Giardia aldolase inhibitors: coupling enzyme system | AID 2472 | activity change, negative = inhibition, % at 58.2 µM, hits read low | coupling enzyme system counterscreen, AmpLite Red fluorescence | 290,000 compounds, 0.67% hits; in the data active means activity change below about -30%
#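 Counterscreen lacking aldolase: glyceraldehyde-3-phosphate coupling-enzyme reagent preincubated 10 min at RT with compound (at 57.5 uM final), then substrate/coupling system with AmpLite Red added; fluorescence read at 525/598 nm after 20 min RT.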
# G9a inh – G9a (human) methyltransferase inhibition; G9a H3K9 monomethylation, AlphaScreen, 2 h; Potency, µM (top dose mostly 102 µM), for the others: at the top dose activity, negative = inhibition, actives largely listed as inhibitors; 350,000 compounds, 8.8% hits; further: potency means the concentration at half of the fitted maximal effect; nearly all actives have a fitted effect of over 75% in size
# Target sequence (Q96KQ7 913-1193 limits assumed): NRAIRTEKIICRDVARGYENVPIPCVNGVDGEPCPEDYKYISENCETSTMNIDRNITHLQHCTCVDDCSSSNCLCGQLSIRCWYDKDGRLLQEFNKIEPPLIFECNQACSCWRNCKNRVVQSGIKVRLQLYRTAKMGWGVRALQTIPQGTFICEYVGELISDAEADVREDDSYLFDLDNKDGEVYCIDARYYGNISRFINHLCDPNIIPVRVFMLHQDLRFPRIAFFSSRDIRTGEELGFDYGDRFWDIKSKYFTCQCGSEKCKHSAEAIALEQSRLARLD
#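 Readings reflect AlphaScreen signal from monomethyl-H3K9 antibody detection. HMT at 20 nM; substrate b-H3K9 500 nM; cofactor SAM 20 uM; 2 h RT reaction; compounds tested as titrations in qHTS with 15 min preincubation.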
# Sfp inh – inhibitors of Bacillus subtilis Sfp phosphopantetheinyl transferase; Q9F4F7; Biochemical Sfp PPTase activity, qHTS; Potency, µM, without a hit: largest response in the series, negative = inhibition, hits mostly inhibitors; 310,000 compounds, 3.5% hits; AID 1490;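 further: the enzyme is Sfp with the accession as filed and its product quenches rhodamine fluorescence; potency means the concentration at half of the fitted maximal effect; 0% = enzyme reaction without inhibitor and -100% = no enzyme wells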
#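 Step 1, compound plus 15 nM Sfp-PPTase, 15 min, room temperature. Step 2, add rhodamine-CoA (5 uM) and BHQ-2-YbbR (12.5 uM). Step 3, read 525/598 nm fluorescence at 0 and 30 min.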
# Tau FP inhib – inhibitors of human tau fibril formation | P10636 | K18 P301L tau heparin fibrillization, Alexa594 FP, 6 h | Potency, µM (doses to about 57.7 µM), for inactives: at the top dose activity, negative = inhibition, most hits filed as inhibitors | 280,000 compounds, 0.39% hits; further: potency means the concentration at half of the fitted maximal effect; nearly all actives have a fitted effect of over 55% in size
# Target sequence (P10636 561-689 P618L limits assumed): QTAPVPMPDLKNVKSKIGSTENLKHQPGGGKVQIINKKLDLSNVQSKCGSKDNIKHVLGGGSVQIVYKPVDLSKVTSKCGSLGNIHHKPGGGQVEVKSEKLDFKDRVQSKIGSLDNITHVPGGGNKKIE
#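 Recombinant K18 P301L […], labeled with Alexa 594 at 0.24 uM over 15 uM unlabeled; heparin inducer 20 uM final; 37 C, 6 hr; FP endpoint.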
# Tau ThT inhib – inhibitors of human tau fibril formation, thioflavin T binding; 270,000 compounds, 2.1% hits; Potency, µM (series often up to 57.4 µM), for the others: top-dose activity, negative = inhibition, most hits filed as inhibitors; recombinant tau K18 P301L (four-repeat tau fragment), heparin-induced fibrillization, ThT fluorescence; further: potency means the concentration at half of the fitted maximal effect; nearly all actives have a fitted effect of over 55% in size
#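 Heparin-induced (20 uM) aggregation of recombinant human K18 P301L tau, 15 uM unlabeled with 0.24 uM labeled, pH 7 acetate buffer, 6 hr at 37 C with compound. Fibrils quantified by 30 uM ThT fluorescence after 1 hr ambient incubation.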
# * = called active by the depositor; ? = inconclusive; . = not tested or not shown; [ ] = another dose, or the depositor's remark. The list is not random: actives were taken first. Their share in the collection is about 11%. Unless noted, the call rests on the fitted dose curve; in most records, active means well fitted curve in the direction sought with a large enough effect; inconclusive means small, poorly fitted or top-dose-only effect, or another doubt; inactive means no such curve, though single readings can be large; an effect the other way counts as inactive or inconclusive. Unless noted, on the % scale 0 is the no-effect control and ±100 the full control effect.
SMILES,Tau fluor cs,Coupling enz,G9a inh,Sfp inh,Tau FP inhib,Tau ThT inhib
COc1cccc(NC(=S)NNC(=O)Cn2nc(C(F)(F)F)cc2C)c1,-5%,7,11µM*,16%,-7%,-6%
O=C(c1ccc(F)cc1)N1CCN(c2ccc([N+](=O)[O-])cc2-n2cccc2)CC1,?,5,50µM*,8%,2%,.
Cc1cc(NC(=O)CCS(=O)(=O)c2cc3c4c(c2)CCN4C(=O)CC3)ccc1Br,-21%,.,7%[59 µM],.,-10%,-15%
CCC(C)C(=O)Nc1nnc(-c2cccs2)s1 (stereo not given),1%,-1,14µM*,50µM*,0%,2%
C(=N\N1CCN(Cc2ccccc2)CC1)/c1cccnc1,-9%,4,?,6%,-6%,-9%
O=C(Nc1cc(Cl)ccc1-n1cncn1)c1cc(F)cc(F)c1,.,.,50µM*,.,.,.
CCn1c2ccccc2c2nnc(N3CCN(c4ccc(F)cc4)CC3)nc21,-8%,.,-3%[59 µM],.,-2%,-8%
CN1CCN(S(=O)(=O)c2cccc(C(=O)Nc3cc(Cl)ccc3N3CCOCC3)c2)CC1,.,.,16µM*,.,.,.
Cc1ccc(-c2nc3c(c(SCC(=O)N4CCCCC4)n2)Cc2cc(C)ccc2O3)cc1,-9%,.,?,.,-4%,-9%
O=C(CCC1N=C2c3ccccc3N=C(SCc3cccc(Cl)c3)N2C1=O)NCc1cccs1 (stereo not given),18%,.,3%[59 µM],.,1%,3%
S=c1[nH]nc(-c2n[nH]c3c2CCC3)n1/N=C/C=C/c1ccco1,-24%,0,.,11µM*,?,22µM*
COc1ccc(C2=CC3=CC(=O)C(C)(O)C(=O)C3=CO2)cc1 (stereo not given),-11%,1,.,-19%,6%,-15%
CCOc1ccc2nc(SC3CC(=O)N(c4ccc(C)cc4)C3=O)sc2c1 (stereo not given),-3%,0,-8%[2.33 µM],7%,1%,0%
CCOC(=O)/C(=N\Nc1ccc(Cl)cc1)Sc1nnc(-c2ccc(OC)cc2)n1C,-11%,1,10µM*,-25%,3%,-13%
CCCCn1c(SCC(=O)c2ccc3c(c2)OCCO3)nnc1-c1ccco1,-4%,1,?,50µM*,7%,-5%
COc1ccc(-n2ccnc2SCC(=O)NCc2ccco2)c(OC)c1,-3%,-1,?,20%,-4%,-13%
Cc1ccc(C)c(OCC(=O)NNC(=O)C2CC2)c1,.,.,19%,2%,.,.
COc1ccc(CNC(=O)CCCC(=O)Nc2cccc(Br)c2)cc1,.,3,29%[59 µM],3%,.,.
CCN1CCN(S(=O)(=O)c2ccc(S(=O)(=O)NC3CC3)cc2)CC1,.,2,50µM*,2%,.,.
COc1ccc(/C=N/NC(=O)c2cc(O)c(O)c(O)c2)cc1Cn1cc([N+](=O)[O-])cn1,?,-24,14µM*,-121%,0%,?
O=C(CNC(=O)c1cccs1)N/N=C/c1c(F)cccc1Cl,.,.,13%[12.7 µM],9%,.,.
O=C(O)C1CCCCC1C(=O)NC1C2CC3CC(C2)CC1C3 (stereo not given),.,1,.,23%,.,.
Cc1nc2n(c(=O)c1CCN1CCC(c3noc4cc(F)ccc34)CC1)CCCC2O (stereo not given),.,.,30µM*,.,.,.
Cc1cccc(C)c1NC(=O)CN(C)C(=O)c1cccc(-n2cccc2)c1,.,.,50µM*,.,.,.
CN1CCc2c(sc3c2C(=O)NC(c2ccccc2)N3)C1 (stereo not given),1%,-22,40µM*,56µM*,?,?
SMILES,Tau fluor cs,Coupling enz,G9a inh,Sfp inh,Tau FP inhib,Tau ThT inhib
CCCc1ccc(C(=O)O)cc1,.,.,-2%[59 µM],17%,.,.
CN(C)CCN(C(=O)c1ccc(S(=O)(=O)N(C)C)cc1)c1nc2cc3c(cc2s1)OCCO3,-1%,2,56µM*,-6%,0%,-1%
CCOc1cc(CNc2ccccc2)cc(Br)c1OCc1ccc(F)cc1,?,-7,74%[59 µM],?,6%,-12%
CCC(=O)Nc1ccc(C(=O)COC(=O)CCN2C(=O)C3CC=CCC3C2=O)cc1 (stereo not given),.,.,50µM*,.,.,.
Clc1ccc2c(NCc3ccccn3)ccnc2c1,.,3,4%[2.33 µM],7%,.,.
CC(C)c1ccccc1NC(=O)COc1ccc2c(=O)c(Oc3ccc4ccccc4c3)coc2c1,-11%,-2,1%[59 µM],8%,-4%,-12%
Cc1ccc(NC(=O)CS(=O)CC(=O)N(c2ccccc2F)C(C)C(=O)NC2CCCC2)cc1 (stereo not given),.,5,-28%,15%,.,.
COc1cc(OC)c(N(C)C(=O)c2sc3nc4n(c(=O)c3c2C)CCCCC4)cc1Cl,-3%,.,14µM*,.,-6%,-5%
CCOC(=O)CSc1nnc(C)c(=O)[nH]1,6%,0,3%[12.7 µM],5%,1%,2%
O=C(Nc1ccc(C(F)(F)F)cc1)c1cc(S(=O)(=O)NCC2COc3ccccc3O2)ccc1F (stereo not given),?,-3,29%[59 µM],23%,13µM*,7%
COC(=O)[C@]1(Cc2ccccc2)N[C@H](c2ccc(-c3ccc(F)cc3)cc2)[C@@H]2C(=O)N(C)C(=O)[C@@H]21,.,.,-4%[2.33 µM],.,.,.
O=C(CCCC(=O)N1CCN(c2ccc([N+](=O)[O-])cc2)CC1)c1ccccc1,-8%,0,8%,1%,6%,2.2µM*
CC(C)c1nc(N2CCN(C(=O)c3ccco3)CC2)c(C#N)c2c1COC(C)(C)C2,.,-1,?,-4%,.,.
COC(=O)CC1C(C)(C)C(O)C2CC3=C4C=C(OC)OC(c5ccoc5)[C@]4(C)CCC3[C@@]1(C)C2=O (stereo not given in full),-1%,0,-21%[2.33 µM],-17%,3%,0%
COc1ccc(NC(=O)CSc2nc(-c3ccc(OC)cc3)[nH]c2-c2ccc(OC)cc2)cc1,8.9µM*[quencher],.,-4%[59 µM],.,7%,-11%
Cc1cccc(CNc2ncnc3ccc(-c4cccc(C)c4)cc23)c1,.,.,-5%[12.7 µM],.,.,.
CNC(=S)N/N=C(\C)c1cccc([N+](=O)[O-])c1,-9%,2,?,56µM*,-8%,-8%
O=[N+]([O-])c1ccc(NC(=S)N2CCc3ccccc32)cc1,.,.,35µM*,-1%,.,.
COC(=O)c1cccc(OCC(O)Cn2cnc3cc(C)c(C)cc32)c1 (stereo not given),-11%,2,11%,89µM*,8%,-22%
Nc1cc2nsnc2cc1Br,?,-32*,?,40µM*,?,8.9µM*
COC(=O)CN1C(=O)[C@H]2[C@@H](c3ccc(C)o3)N3C(=O)CN(CC4CC4)C(=O)[C@@]3(C)[C@H]2C1=O,.,-2,50µM*,?,.,.
CC(=O)Nc1ccc(S(=O)(=O)NC(CSc2ccc(C(=O)O)cc2[N+](=O)[O-])C(=O)O)cc1 (stereo not given),.,-1,50µM*,-21%,.,.
CN(C)c1ccc(C(=O)c2ccccc2)cc1,-12%,3,1%[59 µM],-10%,3%,-13%
O=C(NNc1nc2ccccc2s1)c1ccc(F)cc1,14%,1,15%[59 µM],-9%,4%,-10%
COc1ccc(C(=O)/C=C2/C(=O)Nc3ccccc32)cc1,.,0,-12%,-1%,.,.
COc1ccc(CC2(CO)CCN(Cc3cccnc3)CC2)cc1,-7%[2.34 µM],-10,35µM*,8.9µM*,-2%[2.34 µM],3%

# Screening data from PubChem.
